Source: PubChem BioAssay

What follows are molecules tested against Voltage-gated potassium channel subunit beta-2 (Rattus norvegicus) (UniProt P62483) (assay: enhancers of rat Kvbeta2 NADPH turnover – biochemical, NADPH fluorescence, primary screen (AID 623;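 also: fluorescence intensity change per second fitted from 20 to 320 s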)). Conditions: Recombinant KvBeta, NADPH fluorescence decrease slope, 10 min; at 10 µM; hits give low values;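 active = NADPH fluorescence slope more negative than the mean of all samples by about 3 SD, 99.7% confidence; inactive = the rest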.
Chain of Voltage-gated potassium channel subunit beta-2 (Rattus norvegicus) (P62483 whole entry, looked up): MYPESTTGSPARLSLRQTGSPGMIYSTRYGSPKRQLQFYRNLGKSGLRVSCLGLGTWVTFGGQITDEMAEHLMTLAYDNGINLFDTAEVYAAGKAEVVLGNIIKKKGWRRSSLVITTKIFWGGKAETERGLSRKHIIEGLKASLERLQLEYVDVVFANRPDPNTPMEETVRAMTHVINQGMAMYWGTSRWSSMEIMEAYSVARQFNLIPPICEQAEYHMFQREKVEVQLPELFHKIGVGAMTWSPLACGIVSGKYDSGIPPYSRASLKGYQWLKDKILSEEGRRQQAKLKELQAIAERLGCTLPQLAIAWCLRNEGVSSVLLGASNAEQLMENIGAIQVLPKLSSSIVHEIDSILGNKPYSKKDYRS

NADPH fluorescence slope, inactive:
CCOC(=O)N1CCN(C(=O)c2cccn3c(=O)c4sccc4nc23)CC1 1.5e-05
O=C(c1cc2ccccc2oc1=O)N1CCN(c2ccc(N3CCOCC3)nn2)CC1 -1.8e-05
CCc1cccc(NC(=O)CCc2nc(-c3cccs3)no2)c1 -2.7e-05
O=C(C1CC1)N1CCc2cc(Br)cc(S(=O)(=O)N3CCOCC3)c21 -3.6e-05
CCOCCCNC(=O)C1CCCN(S(=O)(=O)CC)C1 (stereo not given) -4e-05
C/C(N)=C(/C#N)C(=O)COC(=O)CCSc1ccccc1 -6.7e-05
CCCOc1ccc(N2CC(C(=O)Nc3ccc4c(c3)OCO4)CC2=O)cc1 (stereo not given) -2.5e-06
CCC(C)Nc1nc2c(c(=O)n(C)c(=O)n2C)n1Cc1ccc(F)cc1 (stereo not given) -3.2e-05
COc1ccc2cc(C(c3nnnn3C3CCCCC3)N3CCCCCC3)c3nnnn3c2c1 (stereo not given) -3.1e-06
O=C(Nc1cccnc1)Nc1ccccn1 -4.6e-05
O=C(NC1CCCCC1)c1cc2nc(-c3ccco3)cc(C(F)(F)F)n2n1 -5.6e-05
O=C(CCN1C(=O)COc2ccccc21)NCCN1CCN(c2cccc(Cl)c2)CC1 -2.6e-06
CCCc1cc(=O)[nH]c(SCc2ccccc2)n1 -1.1e-07
CC(CCc1ccco1)NC(=O)Cn1ncc2c1-c1ccccc1OC2 (stereo not given) -1.5e-05
CCCNC(=O)c1ccccc1NC(=O)CN(c1ccccc1OCC)S(C)(=O)=O -5.5e-06
